Screen size: about 340,000 compounds; about 1,200 (0.35%) were called active. No stated cut-off is given here; in the data, active means inhibition above about 52%; inactive means the rest. The sample as a whole holds a higher share of actives than the screen did.

A short description of this experiment: suppresses PrP 5' UTR mRNA reporter expression (AID 488862). Further: 0 = median of the neutral control wells. The settings on record: cell-based PrP 5' UTR mRNA reporter, plate reader; hits give high values; concentration not given here.
For `COc1ccc(OC)c(NC(=O)c2sc3nc(C)cc(C)c3c2N)c1`, the inhibition was -9.33% (inactive).

Consider `O=S(=O)(Nc1ccc2nc(N3CCOCC3)sc2c1)c1ccccc1`, for which the inhibition is -104% (inactive).

Take `Nc1ccc(OCC(O)C[n+]2ccc(CCS(=O)(=O)[O-])cc2)cc1` (stereo unspecified): the inhibition is 78.9% (active).

Take `O=C(NCCCN1CCOCC1)c1ccccc1NS(=O)(=O)c1ccc(Br)cc1`: the inhibition is -22.1% (inactive).

As for `Cc1cc(NC(=O)/C=C/C(=O)N(c2ccccc2C)C(C(=O)NC2CCCC2)c2ccc(F)cc2)no1` (stereo unspecified), the inhibition was -18% (inactive).

On to `CNC(=S)N1CCN(c2ccccn2)CC1`, for which the inhibition is 2.28% (inactive).

Turning to `O=[N+]([O-])c1ccc(NC(=S)N2CCN(c3ccccn3)CC2)cc1`, the inhibition was -31.5% (inactive).

In the case of `Cc1ccc(-c2cc(C(=O)NCc3cn(C)nc3C)c3cc(Br)ccc3n2)cc1`, the inhibition is -28.8% (inactive).

As for `COc1ccc(C(=O)OCC(=O)c2cc(C)n(CC3CCCO3)c2C)cc1[N+](=O)[O-]` (stereo unspecified), the inhibition is -11.7% (inactive).

For `Cc1ccc(/C=N/NC(=O)COc2ccccc2-c2ccccc2)cc1`, the inhibition is 70% (active).

Consider `COc1ccc(NC(=O)c2cc3nc(-c4ccccc4)cc(C)n3n2)cc1OC`, for which the inhibition is -26.9% (inactive).

On to `COc1cc(OC)cc(C(=O)N[C@H](C(=O)NNC(=O)c2ccc(Br)cc2)C(C)C)c1`, for which the inhibition was -12.3% (inactive).

With `COC(=O)Cc1[nH]n(-c2nc3ccccc3s2)c(=O)c1C(C)=Nc1ccc(OC)cc1`, the inhibition is 80.1% (active).

Take `Cc1cccc(OCC(=O)NCC(=O)N/N=C/c2ccc(N(C)C)cc2)c1`: the inhibition is -13.2% (inactive).

With `O=C1/C(=C\c2ccc([N+](=O)[O-])cc2)CS(=O)(=O)C/C1=C/c1ccc([N+](=O)[O-])cc1`, the inhibition was 71.1% (active).

For the compound `COc1ccc(C(=O)Nc2cccc(/C=C(/CCC(=O)O)c3nc4ccccc4s3)c2)cc1`, the inhibition was -8.9% (inactive).

In the case of `CC(C)(C)c1ccc(Oc2ccc(N)cc2)cc1`, the inhibition is 64.6% (active).

On to `Cc1ccc(C)c(NC(=O)COC(=O)c2nn(C)c(=O)c3ccccc23)c1`, for which the inhibition is -7.85% (inactive).

As to `Cc1nc(N=C(N)N)nc2c(C)cccc12`, the inhibition was -22.8% (inactive).

For the compound `CCC(=O)c1cn(CCOc2ccccc2OC)c2ccccc12`, the inhibition was -20.1% (inactive).

As for `CCOc1ccc(Br)cc1S(=O)(=O)Nc1ccc(S(=O)(=O)Nc2cc(C)on2)cc1`, the inhibition is -17.7% (inactive).

For the compound `Cc1ccc(Cc2cnc(N)s2)o1`, the inhibition was -14.5% (inactive).

Take `COc1cc(C=NNC(=O)c2cccnc2)ccc1OC(=O)c1ccccc1F`: the inhibition is -15.7% (inactive).

Consider `O=C(c1cc2ccccc2o1)N1CCN(Cc2ccccc2)CC1`, for which the inhibition was -15% (inactive).

Regarding `COc1ccccc1N1CCN(C(=O)c2ccc(Cl)c(S(=O)(=O)N3CCCC3)c2)CC1`, the inhibition is -12.2% (inactive).

Consider `COc1ccccc1CNS(=O)(=O)c1ccc(C)cc1`, for which the inhibition is -15.1% (inactive).

For `O=C(COC(=O)c1ccccc1C(=O)N1CCN(c2ccccc2)CC1)NCc1ccccc1`, the inhibition is -7.33% (inactive).

With `CC(C)CC[n+]1ccn(C2=C([O-])c3ccccc3C(=O)/C2=N\S(=O)(=O)c2ccccc2)c1`, the inhibition is -17.3% (inactive).

On to `Cc1cccc([C@H]2[C@@H]3C=CC[C@@H](C)[C@@H]3C(=O)N2Cc2ccccc2)c1`, for which the inhibition is -11.5% (inactive).

Take `COc1ccc(-n2c(Cc3cccn3C)nnc2SCC(=O)Nc2cc(C)cc(C)c2)cc1`: the inhibition is 6.37% (inactive).

`O=C(C1=C[C@H](c2coc3ccccc3c2=O)C[C@H](OCc2ccc(CO)cc2)O1)N1CCN(Cc2ccccc2)CC1`: the inhibition was 81.9% (active).

As to `COc1ccc(OC)c(Cc2cnc3nc(N)nc(N)c3c2C)c1`, the inhibition was 65.3% (active).

For `CS(=O)(=O)N1CCN(C(=O)c2cc3ccccc3oc2=O)CC1`, the inhibition was -9.85% (inactive).

Turning to `Cn1c(Nc2ccccc2)cc(=O)n(C)c1=O`, the inhibition is -38.1% (inactive).

As to `COc1ccc(C(=O)Nc2ccccc2C(=O)N/N=C/c2ccc(O)c(OC)c2)cc1`, the inhibition is 80.5% (active).

On to `Cc1ccsc1C(=O)OCC(=O)Nc1cccc(F)c1`, for which the inhibition was -13.8% (inactive).

Take `CN(CCO)c1ccc(/C=N/Nc2nncc3ccccc23)cc1`: the inhibition is 79.8% (active).

For the compound `CC(=O)Nc1ccc(C(=O)Nc2cc(S(=O)(=O)N3CCOCC3)ccc2N2CCOCC2)cc1`, the inhibition is 2.41% (inactive).

Regarding `CCOc1ccc(NC(=O)CCS(=O)(=O)c2cccc3nsnc23)cc1`, the inhibition was -15.9% (inactive).

On to `O=C1Nc2cc(C(=O)N3CCN(c4ccc(F)cc4)CC3)ccc2NC1CSCc1cccc(F)c1` (stereo unspecified), for which the inhibition was -17.6% (inactive).

With `O=C(Nc1ccc2c(c1)OCO2)C1CC1(Cl)Cl` (stereo unspecified), the inhibition is -8.25% (inactive).

The values above are taken from PubChem BioAssay AID488862 (Broad Institute, 2010).
